This is an account of results in the OligoGym collection.
Also: reference of the scale not given here.

The first assay has as its target PQLC1. Briefly: pooled miR-30 sensor sort-seq; sequence = guide strand. The following applies: shRNA.
Turning to TTGACTTCTTCATCCTTGCTAT, the sensor-assay potency score (higher = more potent) was 0.0479.

Turning to TAGTCCGAGAAGCTGCTCCACT, the sensor-assay potency score (higher = more potent) is -0.969.

Sequence TAGGTGGAGAAGCCGTCGGCGT gave a sensor-assay potency score (higher = more potent) of -1.4.

TTGATGCTCATGCCCTCCGTGG displayed a sensor-assay potency score (higher = more potent) of -1.49.

On to AAGTCCAGGAAGGACCGCCTGG, for which the sensor-assay potency score (higher = more potent) is -1.26.

As to TGCACGTAGTCCGAGAAGCTGC, the sensor-assay potency score (higher = more potent) is -1.19.

As to TCTGCAGCTGTAAAGGAGCGGC, the sensor-assay potency score (higher = more potent) was -0.795.

The sequence TCGAAGTCCAGGAAGGACCGCC displayed a sensor-assay potency score (higher = more potent) of -0.0699.

The sequence ATGAGCACCATCTTGATGCTCA returned a sensor-assay potency score (higher = more potent) of -0.811.

For the sequence TTGAGCTCGTTGGCCACACGGA, the sensor-assay potency score (higher = more potent) was -0.78.

As to AACCTTGACTTCTTCATCCTTG, the sensor-assay potency score (higher = more potent) came out at 0.292.

The target of a further assay is PRADC1. The description is as above. The following applies: shRNA.
For the sequence TGAATCTGCTCATACCTTGTGT, the sensor-assay potency score (higher = more potent) is -0.084.

With TTTGTTTCGGGTTCTAGCCAGA, the sensor-assay potency score (higher = more potent) was -0.698.

Consider TCTTGTAGCATGAGACACCCTT, for which the sensor-assay potency score (higher = more potent) was -0.0908.

As for TGGATGAAGAAACCGTTGCTGA, the sensor-assay potency score (higher = more potent) is -1.26.

On to TAGCATGAGACACCCTTGGGGG, for which the sensor-assay potency score (higher = more potent) is -0.696.

TTTTGTTTCGGGTTCTAGCCAG registered a sensor-assay potency score (higher = more potent) of -0.533.

Take AAAGATACCACCAAAGTCCTTG: the sensor-assay potency score (higher = more potent) is 0.163.

TCATGTAGCCGTCTCGGCCGAG yielded a sensor-assay potency score (higher = more potent) of -1.06.

In the case of TTGTGTGAAAGATACCACCAAA, the sensor-assay potency score (higher = more potent) was -1.24.

With ATGCTGGTGACATTGACTGGGA, the sensor-assay potency score (higher = more potent) is -1.

Turning to TAAACCACTCCAACAACTGCTG, the sensor-assay potency score (higher = more potent) turned out to be 0.158.

Sequence ATCATCTCCACGTAGAAGCTGT registered a sensor-assay potency score (higher = more potent) of -0.485.
